The record followed here is PubChem BioAssay (NCATS).

The structures appear in SMILES notation. Active and inactive are the calls of the source. The call rests on the fitted dose curve; in most records, active means well fitted curve in the direction sought with a large enough effect; inactive means no such curve, though single readings can be large or run the other way.

Alpha-galactosidase A (Homo sapiens), sequence (P06280 whole entry, looked up): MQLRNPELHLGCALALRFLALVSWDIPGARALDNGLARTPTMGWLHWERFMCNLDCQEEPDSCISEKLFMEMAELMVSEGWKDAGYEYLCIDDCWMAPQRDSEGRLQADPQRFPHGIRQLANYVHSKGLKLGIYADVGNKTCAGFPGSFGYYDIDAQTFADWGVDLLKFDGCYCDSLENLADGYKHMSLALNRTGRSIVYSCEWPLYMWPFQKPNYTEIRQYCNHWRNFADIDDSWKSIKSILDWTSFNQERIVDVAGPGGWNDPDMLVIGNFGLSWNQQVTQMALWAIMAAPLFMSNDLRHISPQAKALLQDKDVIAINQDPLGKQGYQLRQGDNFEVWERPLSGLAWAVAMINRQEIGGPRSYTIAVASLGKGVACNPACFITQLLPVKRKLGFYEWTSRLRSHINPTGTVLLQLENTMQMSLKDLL

This assay addresses Alpha-galactosidase A (Homo sapiens) (UniProt P06280). Nature of the assay: Counterscreen for Glucocerebrosidase Inhibitors: qHTS Assay for Human alpha-Galactosidase at pH 4.5 (AID 992). The following applies: purified enzyme, fluorogenic substrate; series mostly up to 76.9 µM. The method in brief: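 Quantitative HTS: compounds tested from 0.7 nM up to 77 uM against 2 nM enzyme with 80 uM 4-MU alpha-D-galactopyranoside. The 20 min room-temperature reaction is stopped with 1M NaOH/1M glycine, pH 10.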
(A counterscreen serves to expose hits that act by an unwanted route or on another target.)
Turning to `Cc1ccc(O)c(N=Nc2ccccc2)n1`, the call was inactive. Consider `CN(C)c1nc(N)c(C(=O)N=C(N)N)nc1Cl`, for which the compound was classed as inactive. `CCCN(CC1CC1)c1nc(C)nc(Nc2c(Cl)cc(Cl)cc2Cl)c1Cl`: the compound was called inactive. The value for `NCCCS(=O)(=O)O` was “inactive”; that for `CC(=O)SCC[N+](C)(C)C` was “inactive”. The value for `NCCCCCCCCCCN` was “inactive”; that for `O=C1NC(O)=NC1(c1ccccc1)c1ccccc1` was “inactive”; that for `O=C(c1cc(O)c(O)c([N+](=O)[O-])c1)c1ccccc1F` was “inactive”.

Consider `NC(N)=NC(=O)c1nc(Cl)c(N2CCCCCC2)nc1N`, for which the compound was called inactive. The value for `COC1=C(OC)C(=O)c2ccccc2C1=O` was “inactive”; that for `N#C/C(=C\c1c[nH]c2ccccc12)C(=O)c1ccc(O)c(O)c1` was “inactive”. Consider `CC(C)NC[C@H](O)COc1cccc2[nH]ccc12`, for which the result was inactive. The value for `Cn1cc(C2=C(c3ccc(Cl)cc3Cl)C(=O)NC2=O)c2ccccc21` was “inactive”. For the compound `NC[C@@H]1O[C@H](C23CC4CC(CC(C4)C2)C3)Cc2c1ccc(O)c2O`, the compound was called inactive.

`CCCn1c(=O)c2[nH]c(-c3ccc(OCC(=O)NCCN)cc3)nc2n(CCC)c1=O`: the compound was classed as inactive. The value for `N[C@H](CCCP(=O)(O)O)C(=O)O` was “inactive”; that for `O=C(O)c1cc(=O)c2c(Cl)cc(Cl)cc2[nH]1` was “inactive”. The value for `CN=c1nc(-c2ccccc2)n(-c2ccccc2)s1` was “inactive”; that for `O=C1C(SCCO)=C(SCCO)C(=O)c2ccccc21` was “inactive”; that for `O=S(=O)(c1cccc2c(I)cccc12)N1CCCNCC1` was “inactive”. The value for `CC1(C)CCC=[N+]1[O-]` was “inactive”; that for `Clc1ccc(N2CCN(Cc3c[nH]c4ncccc34)CC2)cc1` was “inactive”; that for `Fc1ccc(C(OCCCc2cnc[nH]2)c2ccc(F)cc2)cc1` was “inactive”. Turning to `CC(C)Cc1ccc([C@H](C)C(=O)O)cc1`, the outcome was inactive.

In the case of `O=C(O)c1cc(=O)c2ccccc2[nH]1`, the compound was classed as inactive. For `Cn1c(=O)c2[nH]c(-c3ccccc3)nc2n(C)c1=O` the value was “inactive”.

Turning to `NC(=O)C(=O)O`, the compound was classed as inactive. For `O=c1[nH]c2cc(C(F)(F)F)ccc2n1-c1cc(C(F)(F)F)ccc1O` the value was “inactive”; for `COc1ccc(/C=C/C(=O)Nc2ccccc2C(=O)O)cc1OC`, “inactive”; for `COC(=O)c1c(C)[nH]c(C)c1C(=O)c1ccccc1Cc1ccccc1`, “inactive”. The value for `N[C@@H](CC(=O)O)C(=O)O` was “inactive”. For `CNCC[C@H](Oc1ccc(C(F)(F)F)cc1)c1ccccc1` the value was “inactive”; for `CCCCN1CCC(n2c(=O)[nH]c3ccccc32)CC1`, “inactive”.
